Experimental data published in PubChem BioAssay (Tox21).
Results filed as inconclusive are left out. Entries that show only a call come without a potency. A number with no mark means an inactive call. The source made the active and inactive calls. The call rests on the fitted dose curve.

Molecular target: Muscarinic acetylcholine receptor M1 (Homo sapiens) (UniProt P11229)
Experiment: Cholinergic receptor muscarinic 1 (CHRM1) small molecule antagonists, cell-based qHTS assay (AID 1963588); further: nearly all actives have a fitted effect of over 40% in size
Conditions: CHRM1-CHO antagonist mode, calcium flux fluorescence; series mostly up to 61.5 µM
Text: National Center for Advancing Translational Sciences [NCATS]
Division of Preclinical Innovation [DPI]
U.S. Environmental Protection Agency [EPA]
National Institutes of Environmental Health Sciences [NIEHS]
National Toxicology Program [NTP]
U.S. Food and Drug Administration [FDA]
The CHRM1 is a muscarinic receptor. This receptor plays a crucial role in learning and memory processes and has long been identified as a promising therapeutic target for the improvement of cognitive decline in Alzheimer's disease (AD). The CHRM1-CHO cell line stably expressing human muscarinic acetylcholine receptor M1 (CHRM1) can be used for screening agonists and antagonists of interactions between CHRM1 and its ligands. The CHRM1-CHO Calcium Flux Assay is a homogeneous fluorescence-based assay for detecting the intracellular calcium level using FDSS kinetic plate reader system.
Tox21 Assay Protocol Summary:
CHRM1-CHO cells were dispensed at 1000 cells/3uL/well in 1536-well black-clear bottom plates using a Multidrop Dispenser. After the assay plates were incubated at a 37 C/5% CO2 incubator for 18 h, 3 uL of Dye Loading Buffer was transferred to the assay plate by a Flying Reagent Dispenser. The assay plates were incubated at 37 C for 1h. For antagonist mode, 23 nL of compounds dissolved in DMSO, positive controls or DMSO only was transferred to the assay plate by a pin tool. After 5 min incubation at room temperature, 1.5 uL of acetylcholine at 50nM was added to each well. The fluorescence intensity in the plates was measured using FDSS 7000EX kinetic plate reader for 3 min at 1 sec intervals. Each test compound was measured at 15 concentrations in three independent runs.
Potency means the concentration at half of the fitted maximal effect.

Muscarinic acetylcholine receptor M1 (Homo sapiens), sequence (P11229 whole entry, looked up): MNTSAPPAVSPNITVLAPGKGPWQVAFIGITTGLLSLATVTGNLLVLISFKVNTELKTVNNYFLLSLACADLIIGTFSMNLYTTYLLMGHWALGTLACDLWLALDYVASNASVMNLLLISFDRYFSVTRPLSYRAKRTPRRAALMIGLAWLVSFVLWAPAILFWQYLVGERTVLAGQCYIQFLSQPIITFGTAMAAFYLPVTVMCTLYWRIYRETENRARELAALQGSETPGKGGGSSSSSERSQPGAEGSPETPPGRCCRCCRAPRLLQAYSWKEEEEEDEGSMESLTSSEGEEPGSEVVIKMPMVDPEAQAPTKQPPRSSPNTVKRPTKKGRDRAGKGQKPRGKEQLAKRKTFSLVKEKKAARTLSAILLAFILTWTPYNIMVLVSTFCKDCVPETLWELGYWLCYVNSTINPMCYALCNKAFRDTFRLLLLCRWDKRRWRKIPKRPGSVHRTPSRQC

Structure (SMILES) | Potency | activity, negative = inhibition
O=C(OC1C[C@H]2CC[C@@H](C1)[N+]21CCCC1)C(O)(c1ccccc1)c1ccccc1 (stereo not given in full) | 1.5 nM (active) | –
CCCCCCCCN(C)CCCCCCCC | inactive | –
CCC(C(=O)O)c1ccc(N2Cc3ccccc3C2=O)cc1 (stereo not given) | inactive | –
O=c1[nH]c(=O)c2[nH]c(=O)[nH]c2[nH]1 | – | 3.65% [at 5.58 µM]
Cc1cccc(CN2CCN(C(c3ccccc3)c3ccc(Cl)cc3)CC2)c1 (stereo not given) | inactive | –
Nc1nc(CC(=O)O)cs1 | inactive | –
CN(C)CCCOc1nn(Cc2ccccc2)c2ccccc12 | inactive | –
CCCCCCCCCCCCCCCCOS(=O)(=O)O | inactive | –
O=C(O)c1cccc(Cl)n1 | inactive | –
CC1CCCCC1 | inactive | –
CCCCCCCCN | inactive | –
Cc1cnc(NS(=O)(=O)c2ccc(N)cc2)nc1 | inactive | –
COc1ccccc1NC(=O)c1cc2ccccc2cc1O | inactive | –
CN1CCN(C2=Nc3ccccc3Oc3ccc(Cl)cc32)CC1 | inactive | –
CSc1cnc(C)cn1 | inactive | –
CC(C)c1ccc2sc3ccccc3c(=O)c2c1 | inactive | –
NC(=O)c1ccccc1[N+](=O)[O-] | inactive | –
Cc1cc(N)c2cc(NC(=O)Nc3ccc4nc(C)cc(N)c4c3)ccc2n1 | inactive | –
O=CN1CCOCC1 | inactive | –
CCCCCCCCCCCC | inactive | –

Structure (SMILES) | Potency | activity, negative = inhibition
c1ccc2c(CC3=NCCN3)cccc2c1 | inactive | –
CCCCCCCCOc1ccc(C(=O)O)cc1 | inactive | –
BrCCCCCBr | inactive | –
OC[C@H]1O[C@@H](O[C@@H]2[C@@H](CO)O[C@](O)(CO)[C@H]2O)[C@H](O)[C@@H](O)[C@H]1O | inactive | –
NC(=O)Nc1ccc(Cl)c(Cl)c1 | inactive | –
C#CC(O)CCCCC (stereo not given) | inactive | –
CCCCCCCCCCOC(C)=O | inactive | –
[O-][n+]1cccc(CO)c1 | inactive | –
S=C1NC=NC2N=CNC12 (stereo not given) | inactive | –
CCCCCN(CCCOC)C(=O)C(CCC(=O)O)NC(=O)c1ccc(Cl)c(Cl)c1 (stereo not given) | inactive | –
CCNC(=O)C1CC(C)CCC1C(C)C (stereo not given) | inactive | –
C/C=C(\C)C(=O)OCCc1ccccc1 | inactive | –
COCCc1ccccn1 | inactive | –
Cc1cccc2sc(N)nc12 | inactive | –
CCCCCCCC1CCCC1=O (stereo not given) | inactive | –
C=C(C)C1CCC(C)CC1O (stereo not given) | inactive | –
O=C(CO)[C@@H](O)[C@H](O)[C@H](O)CO | inactive | –
Oc1ccc2c(c1)CCC2 | inactive | –
C[N+]12CCC(CC1)C(OC(=O)C(O)(c1ccccc1)c1ccccc1)C2 (stereo not given) | 1.3 nM (active) | –
Cc1ccnc(N)c1 | inactive | –
